In the library only some 2.8% were active in any assay of this set; here they are far more common.
PP5 primary: PP5 phosphatase inhibitors, primary screen, biochemical, fluorescence; inhibition, % at 6.7 µM; Serine/threonine-protein phosphatase 5 (Homo sapiens), P53041; purified PP5c, OMFP substrate fluorescence; AID 1987, 2009; actives 0.18% (n = 320,000);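 active means inhibition above the campaign's mean inhibition across all tested compounds plus 3 SD, cut at about 9.5% in these data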
SKKanGAS inh: S. pyogenes SKKanGAS growth inhibitors in kanamycin, primary screen, streptokinase expression inhibitor project, SKKanGAS strain, BacTiter-Glo luminescence; AID 1662, 2009; inhibition, % at 7.5 µM; 6 h; actives 1.3% (n = 300,000);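 active means mean replicate score, as percent of positive control median, at least 50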;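 further: strain carries kanamycin resistance gene driven by streptokinase promoter and grows in 40 µg/ml kanamycin; loss of luminescence reflects streptokinase promoter inhibition or plain growth inhibition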
IDE cell inh: human IDE inhibitors in live cells, primary screen, fluorescence polarization, HEK cells, FAbetaB substrate | Insulin-degrading enzyme (Homo sapiens), P14735 | FAbetaB cleavage | inhibition, % at 5.59 µM | actives 0.41% (n = 320,000) | AID 434962, 2010;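 active means percent inhibition above the average of all tested compounds plus 3 SD, set per screening campaign, cut at about 16% in these data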;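 further: IDE supplied by intact live HEK cells; FP after avidin binding of uncleaved biotin substrate so inhibition keeps polarization high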
PP1 counter: PP1-alpha phosphatase inhibitors, primary screen, counter-screen for PP5 inhibitor project, biochemical, fluorescence, OMFP substrate, single point. Serine/threonine-protein phosphatase PP1-alpha catalytic subunit (Homo sapiens), P62136. inhibition, % at 6.7 µM. purified PP1alpha. actives 0.9% (n = 320,000);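 active means inhibition above the mean inhibition of all tested compounds plus 3 SD, computed separately for each screening campaign, cut at about 15% in these data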
Target sequence (P62136 whole entry, looked up): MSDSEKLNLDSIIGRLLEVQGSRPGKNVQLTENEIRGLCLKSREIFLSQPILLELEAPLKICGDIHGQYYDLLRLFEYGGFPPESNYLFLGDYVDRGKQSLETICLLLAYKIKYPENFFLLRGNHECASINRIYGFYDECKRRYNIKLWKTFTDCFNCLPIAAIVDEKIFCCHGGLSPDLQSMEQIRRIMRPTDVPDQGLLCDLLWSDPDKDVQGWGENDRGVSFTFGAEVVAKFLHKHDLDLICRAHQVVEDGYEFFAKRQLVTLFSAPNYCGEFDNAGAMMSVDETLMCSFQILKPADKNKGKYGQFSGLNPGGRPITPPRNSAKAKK
Granule exo inh: LAMP-1 surface exposure blockers, TALL-104 cells – cell-based, flow cytometry, MLPCN library, primary screen. TALL-104 LAMP-1 surface exposure; cells stimulated with thapsigargin and PMA. inhibition, % at 10 µM. actives 0.66% (n = 360,000). AID 651702, 2012;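 active means inhibition above about 55%, limit read from the data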
IDE cell activ: human IDE activators in live cells, primary screen, fluorescence polarization, HEK cells, FAbeta-B substrate. FAbeta-B cleavage; 0% vehicle, 100% cell-free pure enzyme wells. actives 0.073% (n = 340,000). activation, % at 5.96 µM;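 active means activation above the mean of all tested compounds plus 3 SD, set per screening campaign, cut at about 17% in these data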
Granule exo CP1: inhibitors of lytic granule exocytosis, confirmation, TALL-104 cells, flow cytometry, Cherry Pick01; shares compounds with Granule exo inh; LAMP-1 externalization; stimulated with PMA plus thapsigargin; inhibition, % at 10 µM; actives 11% (n = 1,500); AID 651954, 2012; in the data active means inhibition above about 60%
Numbers stand for hits.

For Cc1ccc(N2C(=O)CC(Sc3cccs3)C2=O)cc1 (stereo not given) the results were PP5 primary inactive, SKKanGAS inh inactive, IDE cell inh inactive, PP1 counter inactive, Granule exo inh 86, IDE cell activ inactive and Granule exo CP1 inactive.
Screening C[C@H](c1ccccc1)N1C[C@H](COCc2ccccc2)Oc2cc(N3CC[C@@H](N(C)C)C3)ccc2S1(=O)=O returned Granule exo inh 61.9 and Granule exo CP1 inactive.
Screening Clc1ccccc1OCCCOc1cccc2cccnc12 returned PP5 primary inactive, SKKanGAS inh inactive, IDE cell inh inactive, PP1 counter inactive, Granule exo inh 88.0, IDE cell activ inactive and Granule exo CP1 inactive.
For CC1CC(=O)c2cnc(N)nc2C1 (stereo not given) the results were PP5 primary inactive, SKKanGAS inh inactive, IDE cell inh inactive, PP1 counter inactive, Granule exo inh inactive and IDE cell activ inactive.
CNc1nc(N)c([N+](=O)[O-])c(NC2CCCCC2)n1 was read as SKKanGAS inh inactive, Granule exo inh inactive and IDE cell activ inactive.
CCCCNc1c(-c2ccc(SC3CCCCC3)c(OC)c2)nc2ccc(C)cn12 was read as IDE cell inh inactive, Granule exo inh inactive and IDE cell activ inactive.
Screening CCn1cc(CN2CCc3c([nH]c4ccccc34)C2c2cccc(OC)c2OC)c(C)n1 (stereo not given) returned PP5 primary inactive, SKKanGAS inh inactive, IDE cell inh inactive, PP1 counter inactive, Granule exo inh 59, IDE cell activ inactive and Granule exo CP1 inactive.
COc1ccccc1C(=O)Nc1c(C(=O)N(CCN(C)C)Cc2ccco2)oc2ccccc12 was read as PP5 primary inactive, SKKanGAS inh inactive, IDE cell inh inactive, PP1 counter inactive, Granule exo inh 66, IDE cell activ inactive and Granule exo CP1 inactive.
For C/C(=N\NC(=O)CN1CCN(S(=O)(=O)c2ccc(C)cc2)CC1)c1ccncc1 the results were PP5 primary inactive, SKKanGAS inh inactive, IDE cell inh inactive, PP1 counter inactive, Granule exo inh inactive and IDE cell activ inactive.
Cc1csc(=Nc2c(C)n(C)n(-c3ccccc3)c2=O)n1-c1ccccc1 was read as PP5 primary inactive, SKKanGAS inh inactive, IDE cell inh inactive, PP1 counter inactive, Granule exo inh inactive and IDE cell activ inactive.
Screening CCOc1ccc2c(c1)nc(SCC(=O)c1ccc(Br)s1)n2C returned PP5 primary inactive, SKKanGAS inh inactive, IDE cell inh inactive, PP1 counter inactive, Granule exo inh 103, IDE cell activ inactive and Granule exo CP1 inactive.
`CCOC(=O)c1sc(NC(=O)CSc2nnnn2-c2ccccc2)nc1C` gave PP5 primary inactive, SKKanGAS inh inactive, IDE cell inh inactive, PP1 counter inactive, Granule exo inh inactive and IDE cell activ inactive.
`O=[N+]([O-])c1ccc(N2CCN(Cc3ccc(Br)o3)CC2)cc1` gave SKKanGAS inh inactive, Granule exo inh inactive and IDE cell activ inactive.
`O=C1Nc2ccc(Br)cc2/C1=C/C(=O)c1ccccc1` gave Granule exo inh 73, IDE cell activ inactive and Granule exo CP1 83.
CCCSCCCNC(=O)CN1C(=O)COc2ccc(S(=O)(=O)N3CCCC3)cc21 was read as PP5 primary inactive, SKKanGAS inh inactive, IDE cell inh inactive, PP1 counter inactive, Granule exo inh inactive and IDE cell activ inactive.
`CC(=O)c1sc(N/N=C/c2cccc(O)c2)nc1C` gave PP5 primary inactive, SKKanGAS inh inactive, IDE cell inh inactive, PP1 counter inactive, Granule exo inh inactive and IDE cell activ inactive.
Screening CCOC(=O)C1CCN(C(=O)C(CC)c2ccccc2)CC1 (stereo not given) returned PP5 primary inactive, SKKanGAS inh inactive, IDE cell inh inactive, PP1 counter inactive, Granule exo inh inactive and IDE cell activ inactive.
Screening COc1ccc(CN2CCc3c([nH]c4ccccc34)C2)cc1Br returned PP5 primary inactive, SKKanGAS inh inactive, IDE cell inh inactive, PP1 counter inactive, Granule exo inh inactive and IDE cell activ inactive.
O=C(CSc1nnc(COc2ccc(Cl)cc2)o1)N1CCOCC1 was read as PP5 primary inactive, SKKanGAS inh inactive, IDE cell inh inactive, PP1 counter inactive, Granule exo inh inactive and IDE cell activ inactive.
For COc1cc(-c2coc3c(C(=O)NCc4ccc(OC)c(OC)c4)cccc23)ccc1O the results were Granule exo inh 66.1 and Granule exo CP1 91.6.
CCn1c2ccc(C)cc2c2nnc(SCCN3CCCCC3)nc21 was read as PP5 primary inactive, SKKanGAS inh inactive, IDE cell inh inactive, PP1 counter inactive, Granule exo inh 97, IDE cell activ inactive and Granule exo CP1 inactive.
Screening O=C(O)c1ccc(-c2noc(-c3ccccc3F)n2)cc1 returned PP5 primary inactive, SKKanGAS inh inactive, IDE cell inh inactive, PP1 counter inactive, Granule exo inh 97, IDE cell activ inactive and Granule exo CP1 inactive.
Screening O=C(O)CN1CCN(Cc2ccc(Cl)cc2)C1=O returned PP5 primary inactive, SKKanGAS inh inactive, IDE cell inh inactive, PP1 counter inactive, Granule exo inh inactive and IDE cell activ inactive.
For CCSc1nc2cc(C(=O)OC)ccc2c(=O)n1CC the results were PP5 primary inactive, SKKanGAS inh inactive, IDE cell inh inactive, PP1 counter inactive, Granule exo inh inactive and IDE cell activ inactive.
`CCc1ccc(NC(=O)CSCCO)cc1` gave PP5 primary inactive, SKKanGAS inh inactive, IDE cell inh inactive, PP1 counter inactive, Granule exo inh 85, IDE cell activ inactive and Granule exo CP1 inactive.
`N#C/C(=C\c1cccc(O)c1)C(=O)Nc1ccc2c(c1)OCCO2` gave PP5 primary inactive, SKKanGAS inh inactive, IDE cell inh inactive, PP1 counter inactive, Granule exo inh inactive and IDE cell activ inactive.
Screening O=C(NC1CCCC1)C1C(c2ccc(C(F)(F)F)cc2)=Nc2ccccc2N1C(=O)c1cc2ccccc2[nH]1 (stereo not given) returned Granule exo inh 69.8 and Granule exo CP1 inactive.
Screening COc1ccc(Nc2nc(-c3sc(C)nc3C)cs2)cc1 returned PP5 primary inactive, SKKanGAS inh inactive, IDE cell inh inactive, PP1 counter inactive, Granule exo inh 82, IDE cell activ inactive and Granule exo CP1 inactive.

Screening data (PubChem BioAssay)
